# Assay outcomes from PubChem BioAssay.
# GRP78 ERSR act: qHTS for Inducers of the Endoplasmic Reticulum Stress Response (ERSR) in Human Glioma: qHTS; Potency, µM, for the others: at the highest dose activation, usual class: activators; AID 602332, 2012; U87-MG GRP78 promoter luciferase reporter, 16 h; 0.02% of 420,000 active; further: series mostly up to about 76 µM; % of control where 0% means no effect; nearly all actives have a fitted effect of over 35% in size
#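 ERSR induction read as luciferase luminescence (Bright-Glo, 10 min at room temperature) in stably transfected human U87-MG glioma cells exposed to compounds for 16 h, using GRP78 as sensor.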
# BCR signal inh: qHTS Assay to Find Inhibitors of Chronic Active B-Cell Receptor Signaling; ABC-DLBCL IkBa-CBG/CBR reporter, luminescence ratio, 4 h; Potency, µM (titrated, usually from 46.1 µM), inactives show top-dose activity change, negative = inhibition, hits mostly inhibitors; 0.05% of 340,000 active; AID 493014, 2011; active means well fitted inhibition curve with a large enough effect in the signal ratio, with a control signal flat, not every such curve was filed as active; inconclusive means small, poorly fitted or top-dose-only effect, or effect the other way, or a change in a side signal; the % refers to the signal ratio;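 further: plate controls were basal doxycycline-induced cells for no effect and cells given 10 µM MG132 for full effect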
#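 TMD8 ABC-DLBCL cells carrying doxycycline-inducible green luciferase fused to IkappaBalpha plus unfused red luciferase were exposed to compounds (up to 46 uM) for 4 hrs at 37C. Activity came from the overlap-corrected green/red luminescence ratio.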
# 12-LOX inh: Primary qHTS assay for inhibitors of human arachidonate 12S-lipoxygenase (ALOX12): Round 2. 1.1% of 580,000 active. Potency, µM (highest dose often 108 µM), for inactives: at the top dose activity change, negative = inhibition, actives largely listed as inhibitors. Polyunsaturated fatty acid lipoxygenase ALOX12 (Homo sapiens), P18054. AID 1671190, 2021. purified 12hLO, xylenol orange hydroperoxide absorbance; further: on the % scale 0 is the no-effect control and ±100 the full control effect
#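 Purified human 12hLO (150 nM final) in 25 mM Hepes, 0.01% Triton X-100, pH 7.0 was preincubated 15 min at room temperature with compound. Then 40 uM arachidonic acid was added, 30 min. Hydroperoxide was read by Fe-XO absorbance ratio 573/405 nm.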
# Apoferritin bind: qHTS Assay for Identification of Novel General Anesthetics. Ferritin light chain (Equus caballus), P02791. apoferritin/1-aminoanthracene competitive binding, fluorescence. Potency, µM (doses to about 77.5 µM), for the others: top-dose activity change, negative = displacement, actives largely listed as inhibitors. 0.074% of 350,000 active. AID 485281, 2010; further: on the % scale 0 is the no-effect control and ±100 the full control effect; nearly all actives have a fitted effect of over 20% in size
# Target sequence (P02791 2-175 limits assumed): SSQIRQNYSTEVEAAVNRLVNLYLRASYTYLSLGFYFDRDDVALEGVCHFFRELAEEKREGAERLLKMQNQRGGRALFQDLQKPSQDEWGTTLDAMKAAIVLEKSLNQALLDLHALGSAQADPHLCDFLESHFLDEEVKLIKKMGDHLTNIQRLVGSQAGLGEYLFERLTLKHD
#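 Concentration-response curves derived by four-parameter Hill fitting of normalized fluorescence, where compounds displaced 1-AMA from 10 uM horse apoferritin following a brief 10 min room-temperature incubation; propofol titration acted as positive control.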
# The depositor's hits bear a star; u = inconclusive; x = no result given; ! = not confirmed by another sample; [ ] = dose if it differs, or a comment. Most compounds without a hit are left out; they make up all but 1.1% or so of the library. Unless noted, the call rests on the fitted dose curve; in most records, active means well fitted curve in the direction sought with a large enough effect; inconclusive means small, poorly fitted or top-dose-only effect, or another doubt; inactive means no such curve, though single readings can be large; an effect the other way counts as inactive or inconclusive. Potency means the concentration at half of the fitted maximal effect.
SMILES,GRP78 ERSR act,BCR signal inh,12-LOX inh,Apoferritin bind
CCCCOc1ccc(C(=O)Nc2ccccc2C(C)(C)C)cc1OCC,x,x,58.0%,x
O=C(O)c1ccc(Nc2ccc([N+](=O)[O-])c3nonc23)cc1,-5.4%,12.8%,-3.2%,-13.7%
CCCCCCCCCCS(=O)(=O)N/N=C/c1ccc2c(c1)OCO2,x,x,-18.4%,x
COc1ccc(-c2cc(-c3nc(-c4ccc(Br)cc4)no3)[nH]n2)c(OC)c1,x,x,5.8%,x
O=C(COC(=O)C12CC3CC(CC(C3)C1)C2)Nc1ccc(Cl)cc1[N+](=O)[O-],x,x,35.1%,x
Clc1ccc(N/N=C/c2ccncc2)cc1Cl,9.1%,u,u,4.0%
COC(=O)CCC(=O)OC1(C)C(=O)C2=CN(c3ccccc3)C(c3ccc(OC)cc3)=CC2=C(Br)C1=O (configuration not stated),-0.9%,x,39.8µM*,x
Cc1ccc(C(=O)O)cc1NC(=S)NC(=O)c1ccc(COc2ccccc2)cc1,3.1%,u,2.82µM*,-17.0%
Cc1nonc1OC(C)CNc1ccc([N+](=O)[O-])cc1 (configuration not stated),-2.3%,3.5%,0.0%,31.6µM*
COc1ccc(NC(=S)NC(=O)c2ccc3c(c2)OCCO3)cc1,20.8%,-2.2%,7.08µM*,x
O=C(NCCO)Nc1ccc(Cl)cc1,0.9%,-2.5%,-1.7%,-4.2%
O=C(C[C@@H]1CCNC[C@@H]1Cc1cc(CC2CCCCC2)on1)N1CCC(Cc2ccccc2)CC1,x,x,-16.0%,x
COc1ccc(C(=O)NC(=S)NC(C)(C)C)cc1Br,7.1%,6.0%,8.91µM*,u
N#CCCCCS(=O)(=O)c1ccc2c(c1)OCCO2,x,x,-50.5%,x
O=C(COc1ccccc1)N1CCC2(CC1)NC(=O)N(c1cccc(F)c1)N2,x,x,2.82µM*,x
Fc1ccc(-c2nc(-c3ccncc3)no2)cc1,x,x,-13.9%,x
CCN1/C(=C/c2ccc3cc(C)ccc3[n+]2CC)Sc2ccc3sccc3c21,-1.2%,x,x,x
CCc1ccc(CNc2ccc(N3CCN(C(C)=O)CC3)cc2)cc1,5.8%,u,31.6µM*,-4.8%
Cc1ccc2c(COC(=O)c3ccc(C)s3)cc(=O)oc2c1,x,x,1.9%,x
C/C=C\C=C/C(=O)Nc1cccc(C2=NOC3(C2)C[C@H](C(N)=O)N(C(=O)CC)C3)c1 (some centres not stated),-2.1%,u,-7.6%,-13.5%
CC(C)(C)NC(=O)CNC(=O)CCc1ncc(-c2ccc(Cl)cc2Cl)o1,x,x,-47.5%,x
Cc1ccc(C)n1NC(=O)c1ccccc1Cl,-3.1%,-9.0%,44.7µM*,-5.1%
Cn1sc(NC(=O)c2ccccc2Cl)nc1=O,-0.2%,3.3%,44.7µM*,-10.2%
O=C(Nc1ccc2oc(-c3ccncc3)nc2c1)c1cc(Cl)ccc1Cl,x,x,6.6%,x
CC(OC(=O)Cn1cnc2c1c(=O)n(C)c(=O)n2C)C(=O)Nc1ccc(F)cc1 (configuration not stated),x,x,-6.9%,x
SMILES,GRP78 ERSR act,BCR signal inh,12-LOX inh,Apoferritin bind
Clc1cccc(-n2nnnc2NCc2ccccc2Oc2ccccn2)c1Cl,x,x,12.2µM*,x
Cc1cccc(OCCc2noc(C3CCN(C(=O)C4CCCC4)C3)n2)c1 (configuration not stated),x,x,28.2%,x
C=CCc1cc(/C=C/c2nc(O)c([N+](=O)[O-])c(=O)[nH]2)cc(OC)c1O,-1.4%,u,39.8µM*,-16.9%
CN(C)CCCN1c2ccc([N+](=O)[O-])cc2CCc2cc([N+](=O)[O-])ccc21,-2.1%,x,31.6µM*,x
CCc1cccc(NC(=O)c2cc(-c3ccc[nH]3)n[nH]2)c1,x,x,22.4µM*,x
COc1ccccc1N1CN(CCCN(C)C)Cn2c1nc(C)c(C)c2=O,x,x,-5.9%,x
N#CC1=C(N)Oc2cc(O)ccc2C1c1ccccc1 (configuration not stated),0.3%,1.3%,4.47µM*!,-0.5%
Nc1nc(Sc2ccc([N+](=O)[O-])c3nonc23)c2[nH]cnc2n1,-13.7%,x,31.6µM*,x
O=[N+]([O-])c1ccc(C2Nc3cccc4cccc(c34)N2)cc1,-5.0%,-5.5%,39.8µM*,-6.0%
Cc1cc(C)c2c(NC(=S)NC(=O)c3ccccc3)nn(C)c2n1,-3.7%,u,-18.7%,2.0%
CCCN1CCCCC12Cc1ccccc1CN([S+](C)(=O)[O-])C2 (configuration not stated),x,x,3.6%[6.33 µM],x
CC(=O)OCC1(C)CN(c2ccccc2)NC1=O (configuration not stated),-1.0%,-7.2%,39.8µM*,1.0%
COc1cc(/C=C(/C#N)C(=O)OC(C)C)cc(Cl)c1O,x,x,20µM*,x
Cc1cccc[n+]1Cc1ccccc1,x,x,15.8µM*,x
COc1ccccc1CNC(=O)C1CC2Cn3c(nc4cc5ccccc5cc43)C2N1C (configuration not stated),-2.0%,-0.1%,-4.8%,x
Oc1ccc(-c2cnc3ccccc3n2)cc1,-3.7%,x,46.4%,x
Cc1cccc(NC(=S)NCc2ccc3c(c2)cc(C)n3C)c1C,3.1%,u,35.5µM*,u
CC1(CCCCc2ccccc2)COc2ccc(C(=O)NCCN3CCOCC3)cc2N1 (configuration not stated),x,x,100µM*,x
OCCCn1c(-c2ccc(F)cc2)csc1=Nc1ccc(F)cc1,-1.7%,x,u,10.0%
COc1ccc(-c2noc(CSc3nc4ccccc4[nH]3)n2)cc1OC,-2.1%,x,-20.7%,-7.1%
COc1ccc(-c2cc(C(=O)NCCN3CCOCC3)c3ccccc3n2)cc1,-1.1%,-0.8%,0.0%,36.4%
CC(C)c1ccc(CNCC2CCCO2)cc1 (configuration not stated),x,x,0.7%,x
COCC(=O)NC[C@H]1CCN(Cc2ccccc2)C[C@H]1N(C)C,x,x,61.2%,x
Cc1cccc(CNc2nc(-c3ccoc3)nc3ccccc23)c1,-2.6%,x,u,-22.2%
CN1C(=O)CO[C@H](c2ccc(NC(=O)C3CCCC3)cc2)[C@H]1CO,x,x,39.3%[176 µM],x
SMILES,GRP78 ERSR act,BCR signal inh,12-LOX inh,Apoferritin bind
Brc1ccc(/C=N/Nc2ccccc2)cc1,-1.3%,u,44.7µM*,-14.2%
CCN(Cc1ccncc1)Cc1c(O)ccc2ccccc12,2.3%,u,u,-12.9%
CCCCC(=O)Nc1sc(C(=O)N(CC)CC)c(C)c1C(=O)OC,-3.7%,8.1%,35.5µM*,6.8%
CCCc1noc(-c2ccn3c(CNC(=O)c4c(F)cccc4F)nnc3c2)n1,x,x,64.8%,x
NNc1ccc(F)cc1F,x,x,4.47µM*,x
O=C(NC(=S)Nc1ccc(F)cc1)c1ccc2c(c1)OCCO2,-0.8%,u,u,-12.4%
